Inconclusive results are not listed. Unmarked numbers belong to inactive results. Activity calls are given as the source filed them. Calls come from the whole dose curve; as a rule, active = well fitted cell-killing curve with a large enough effect in the repeat runs; inconclusive = weak or mixed curves, or effect the other way; inactive = flat fitted curve, though single readings scatter.
experiment: cAMP Responsive Elements (CRE) small molecule agonists, cell-based qHTS assay: qHTS cell viability counter screen (AID 2060914); conditions: CRE-bla HEK293T viability, CellTiter-Glo luminescence, 5 h; series mostly up to 92.4 µM; activity change, negative = cytotoxicity: at the top concentration; note: nearly all actives have a fitted effect of over 50% in size
Method in brief: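 In the same wells as the reporter read, viability of CRE-bla HEK 293T cells was quantified by CellTiter-Glo luminescence after a 3 h compound exposure.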
% is set by controls: 0 for no effect and ±100 for the full control effect.

Compared with `O=S(=O)(O)c1cc(S(=O)(=O)O)c2ccc3c(S(=O)(=O)O)cc(S(=O)(=O)O)c4ccc1c2c43`, `CCc1nccnc1CC` is higher in activity change, negative = cytotoxicity: -11.7% [at 18.9 µM] for the first, 11.2% [at 18.9 µM] for the second.

Compared with `CCCCCCCCCCCCCCCCC(C(=O)O)C(O)(CC(=O)O)C(=O)O` (stereo not given), `NCC(=O)CCC(=O)O` is higher in “activity change, negative = cytotoxicity” value: -14.6% [at 42.5 µM] for the first, -1.29% [at 42.5 µM] for the second.

First: NC/C=C/C(=O)O
Second: O=C(O)c1ccccc1-c1ccc(C(F)(F)F)cc1
The “activity change, negative = cytotoxicity” value of the first is lower: -3.31% [at 42.5 µM] for the first, 8.02% [at 42.5 µM] for the second.

Compared with `COC(=O)[C@@H]1CC2=CC(=O)CC[C@]2(C)[C@@]23O[C@@H]2C[C@@]2(C)[C@@H](CC[C@@]24CCC(=O)O4)[C@H]13`, `COc1ccc2cccc(CCNC(C)=O)c2c1` is higher in “activity change, negative = cytotoxicity” value: -2.1% [at 42.5 µM] for the first, 7.72% [at 42.5 µM] for the second.

First: CCN(CC)c1ccc2c(c1)Oc1cc(N(CC)CC)ccc1C21OC(=O)c2ccccc21
Second: CC(C)(C)c1nnc(NS(=O)(=O)c2ccc(N)cc2)s1
The “activity change, negative = cytotoxicity” value of the first is lower: 3.45% [at 42.5 µM] for the first, 9.33% [at 42.5 µM] for the second.

For `CC(C)(C)c1cc(CCC(=O)OCCSCCOC(=O)CCc2cc(C(C)(C)C)c(O)c(C(C)(C)C)c2)cc(C(C)(C)C)c1O`, the “activity change, negative = cytotoxicity” value was 8.17% [at 42.5 µM].

Compared with `O=C1OC(=O)c2cc([N+](=O)[O-])ccc21`, `O=[N+]([O-])c1ccc(CCO)cc1` is lower in “activity change, negative = cytotoxicity” value: 12.7% for the first, -31.4% for the second.

Compared with `CC(C)C(=O)OCC(C)(C)C(O)C(C)C` (stereo not given), `CCC(C)COC(C)=O` (stereo not given) is higher in “activity change, negative = cytotoxicity” value: -1.29% for the first, 2.81% for the second.

Compared with `CCSC(=O)N(CC)CC`, `CCCC(C)C(=O)OCC` (stereo not given) is lower in “activity change, negative = cytotoxicity” value: 19.5% for the first, 16.8% for the second.

First: C=C(C)C(=O)OCCOP(=O)(O)O
Second: CC(=O)CC(C)=O
The “activity change, negative = cytotoxicity” value of the first is lower: -1.11% for the first, 0.254% for the second.

Going from `Nc1nc(=S)c2[nH]cnc2[nH]1` to `Cc1ccc2cccnc2c1`, the “activity change, negative = cytotoxicity” value rises from -15.6% to 7.33%.

Going from `CCCCCO` to `CC(CO)CO`, the “activity change, negative = cytotoxicity” value rises from 0.153% to 1.13%.

Going from `CC(C)(C)OC(=O)N1C[C@@H](F)C[C@H]1C(=O)O` to `CN(C)C(C)(C)CO`, the “activity change, negative = cytotoxicity” value falls from 8.57% to 5.03%.

Going from `Cn1c(=O)cc(Oc2ccc(F)cc2F)c2cnc(NCC(C)(C)O)nc21` to `Cc1cccc(OCCOc2cccc(C)c2)c1`, the “activity change, negative = cytotoxicity” value falls from 6.61% to -4.57%.

First: C=CCOc1c(Br)cc(Br)cc1Br
Second: CCCCC(CC)COC(=O)COc1cc(Cl)c(Cl)cc1Cl (stereo not given)
The “activity change, negative = cytotoxicity” value of the first is lower: 0.13% for the first, 7.23% for the second.

Compared with `O=C(C(=O)c1ccccc1)c1ccccc1`, `C=Cc1ccccc1` is lower in “activity change, negative = cytotoxicity” value: 10.5% for the first, 3.3% for the second.

Compared with `C1CCC2=NCCCN2CC1`, `O=C1OC(=O)C2CCCCC12` (stereo not given) is lower in “activity change, negative = cytotoxicity” value: 20.7% for the first, 0.48% for the second.

First: CC1=CCC(C(C)C)C=C1 (stereo not given)
Second: OCCN1CN(CCO)CN(CCO)C1
The “activity change, negative = cytotoxicity” value of the first is lower: -7.52% for the first, 0.718% for the second.

With `O=S(=O)(O)c1ccc2cc(O)ccc2c1` the Potency was “inactive”.
For `O=C(O)c1ccccc1Nc1cccc(C(F)(F)F)c1`, the Potency was “inactive”.
For `CC(C)(C)C(=O)C1C(=O)c2ccccc2C1=O`, the Potency was “inactive”.
With `Nc1ccc(S(=O)(=O)Nc2nccs2)cc1` the Potency was “inactive”.
For `C=CCOC(=O)c1ccccc1C(=O)OCC=C`, the Potency was “inactive”.

From PubChem BioAssay (Tox21)
